KB-V1 cytotox: qHTS assay for MDR1-selective chemotherapeutics: Primary screen using the drug-selected MDR subline cells KB-V1; KB-V1 MDR cells viability, CellTiter-Glo, 72 h; Potency, µM (series often up to 46.1 µM), most hits filed as cytotoxic; 400,000 compounds, 3.4% hits; further: nearly all actives have a fitted effect of over 60% in size
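Luminescent ATP read-out (CellTiter-Glo, 10 min) measures survival of drug-selected KB-V1 MDR cells after 72 h, 37 degrees C compound exposure. Medium: phenol-red-free DMEM, 10% FBS. Values from fitted concentration-response curves.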
MCF10A rereplic: A quantitative high throughput screen for small molecules that induce DNA re-replication in MCF 10a normal breast cells. MCF 10A DNA re-replication, Hoechst nuclear intensity, 48 h. Potency, µM (series often up to 46.1 µM), hits mostly activators. 350,000 compounds, 2.9% hits. AID 624296, 2012; further: nearly all actives have a fitted effect of over 50% in size
KB-3-1 tox: qHTS assay for MDR1-selective chemotherapeutics: Primary screen using the parental adenocarcinoma cell KB-3-1 | KB-3-1 viability, CellTiter-Glo ATP luminescence, 72 h | Potency, µM (highest dose often 46.1 µM), most hits filed as cytotoxic | 400,000 compounds, 1.4% hits | AID 1347075, 2019; further: nearly all actives have a fitted effect of over 60% in size
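Cytotoxicity measured as CellTiter-Glo luminescence after 72 h at 37 C. Compound titrations were pinned onto drug-naive KB-3-1 parental adenocarcinoma cells grown in DMEM with 10% FBS, and normalized data fitted to concentration-response curves.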
DRD3 agonist: qHTS of D3 Dopamine Receptor Agonist: qHTS; D3R DiscoveRx beta-arrestin cells, luminescence, 90 min; 410,000 compounds, 0.58% hits; D(3) dopamine receptor (Homo sapiens), P35462; max activation, %; in the data active means max activation above about 30%
Target sequence (P35462 whole entry, looked up): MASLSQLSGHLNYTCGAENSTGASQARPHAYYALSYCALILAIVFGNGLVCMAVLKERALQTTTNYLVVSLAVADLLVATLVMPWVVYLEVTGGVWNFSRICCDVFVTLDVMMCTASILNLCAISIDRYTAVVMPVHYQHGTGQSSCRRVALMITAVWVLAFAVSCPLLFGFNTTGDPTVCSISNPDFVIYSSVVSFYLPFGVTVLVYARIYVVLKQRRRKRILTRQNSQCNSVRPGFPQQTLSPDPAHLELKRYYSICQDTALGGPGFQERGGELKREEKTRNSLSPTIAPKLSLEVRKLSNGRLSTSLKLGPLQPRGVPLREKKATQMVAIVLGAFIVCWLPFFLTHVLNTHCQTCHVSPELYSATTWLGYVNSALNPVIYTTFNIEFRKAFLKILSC
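Cells at 1500/well, incubated overnight, then treated with pinned compounds (dopamine as control) for 90 min at 37 degrees C. DiscoveRx reagent added for 30 - 60 minutes at room temperature; luminescence read.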
D3 antag: qHTS of D3 Dopamine Receptor Antagonist: qHTS | D(3) dopamine receptor (Homo sapiens), P35462 | D3R cells, DiscoveRx beta-arrestin luminescence, antagonist mode; stronger effect = lower value | max response, negative = inhibition, % | 360,000 compounds, 2.5% hits; in the data active means max response below about -50%; inconclusive means no clear call, values can overlap the other calls
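Cells expressing the human receptor were seeded at 1500 cells/well, incubated overnight at 37 degrees C in 5% CO2, then exposed to library compounds with dopamine controls for 90 minutes at 37 degrees C before luminescent detection.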
SW480 rerep: A quantitative high throughput screen for small molecules that induce DNA re-replication in SW480 colon adenocarcinoma cells. SW480 DNA re-replication, Hoechst DNA content imaging, 48 h. Potency, µM (series often up to 46.1 µM), actives largely listed as activators. 340,000 compounds, 1.8% hits. AID 624297, 2012; further: nearly all actives have a fitted effect of over 55% in size
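Hoechst fluorescence of nuclei (405 nm excitation, 500-530 nm emission) measured by plate-scanning imager after 48 hr compound exposure at 37 C; re-replication scored as increased number of nuclei with elevated intensity.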
Numbers stand for hits; i = inactive; ? = inconclusive; nt = no result given. Compounds with a hit are over-represented: about 8.9% of the library has one in this group of screens. Unless noted, the call rests on the fitted dose curve; in most records, active means well fitted curve in the direction sought with a large enough effect; inconclusive means small, poorly fitted or top-dose-only effect, or another doubt; inactive means no such curve, though single readings can be large; an effect the other way counts as inactive or inconclusive.

SMILES	KB-V1 cytotox	MCF10A rereplic	KB-3-1 tox	DRD3 agonist	D3 antag	SW480 rerep
O=S(=O)(Nc1ccc(-c2nc3cccnc3s2)cc1)c1cccs1	i	6.5µM	i	i	i	i
Cc1ccc(C)c(Cc2c(C)nc3c(C(=O)N4CCOCC4)cnn3c2C)c1	i	i	i	31	i	i
Cc1ccc(Nc2c3c(nc4nncn24)CCC3)cc1C	nt	nt	nt	i	nt	nt
Cc1cccc(C2NC(=O)c3c(sc(C)c3C)N2)c1O (configuration not stated)	i	i	i	i	i	i
CCn1c2ccccc2c2n[nH]c(=S)nc21	6.5µM	i	?	i	i	i
O=C(CCCCC(=O)NN=Cc1ccccc1O)NN=Cc1ccccc1O	i	?	?	i	i	1.5µM
COc1ccc(N2CCN(C(=O)C(C)n3c(=O)cc(C(F)(F)F)c4c(C)nn(C)c43)CC2)cc1 (configuration not stated)	i	nt	i	i	nt	nt
Cc1ccc(Nc2nc(C)c(NC(=O)c3ccc(C)cc3)c(Nc3ccc(C)cc3)n2)cc1	i	nt	?	i	nt	nt
C=CCC1(CC=C)CC(Cc2cnccn2)N(C(=O)OC(C)(C)C)C1 (configuration not stated)	i	nt	i	i	i	nt
CSc1nnc(-c2ccccc2)o1	i	i	i	i	i	i
O=C(Nc1nc(-c2ccccc2)cs1)c1ccc(N2CCOCC2)c([N+](=O)[O-])c1	1.8µM	?	?	i	i	i
CCc1ccc2[nH]c(=O)c(CN(CCN(C)C)C(=S)NCc3ccco3)cc2c1	i	i	i	i	i	i
COc1ccc([C@H]2CC(=O)C=C(c3cc(C=O)ccc3OC)C2)cc1OC	i	i	?	i	i	?
CN1CCN(S(=O)(=O)c2ccc3c(c2)oc(=O)n3C)CC1	i	i	i	i	i	i
O=C(Oc1ccccc1C(=O)Nc1ccccc1)c1ccccc1Br	16.4µM	5.17µM	11.6µM	i	i	14.6µM
Cc1cc2sc3ccccc3c(=O)c2c(C)c1O	18.4µM	i	?	i	i	i
S=C(NCCc1ccccc1)Nc1ccc(Br)cc1	18.4µM	?	?	i	i	i
CC(C)Oc1ccc(C(=O)N(Cc2ccco2)c2ccccn2)cc1	i	nt	i	i	nt	nt
COC(=O)c1ccc(OCC2c3cc(OC)c(OC)cc3CCN2C(=O)Cc2ccc(OC)c(OC)c2)cc1 (configuration not stated)	?	nt	i	i	nt	nt
COc1cc(/C=C2\COC/C(=C\c3ccc(O)c(OC)c3)C2=O)ccc1O	i	5.8µM	i	i	-90.2	7.31µM
Cc1nn(-c2ccccc2)c2c1CC(=O)Nc1ccccc1-2	1.64µM	1.3µM	0.651µM	i	i	1.46µM
Cc1nc2cc(C(=O)O)ccc2n1-c1ccc(C(C)C)cc1	i	nt	i	i	nt	nt
O=C(Nc1cccc(N=Cc2cc(Br)cc(Br)c2O)c1)c1ccco1	i	?	i	i	-61	i
O=C(O)CCCN1C(=O)/C(=C\c2ccc(-c3nc4ccccc4s3)o2)SC1=S	i	?	i	i	?	23µM
CCS(=O)(=O)Nc1cccc(C2=NN(C(=O)c3ccco3)C(c3ccco3)C2)c1 (configuration not stated)	i	13µM	8.2µM	i	i	13µM
Cc1ccc(S(=O)(=O)CCC(=O)c2cccc([N+](=O)[O-])c2)cc1	i	3.66µM	i	i	?	i
COc1ccc(OCC(=O)Nc2c(C(=O)N3CCN(C)CC3)oc3ccccc23)cc1	i	?	i	i	i	i
O=C(Nc1cccc(S(=O)(=O)NCc2ccco2)c1)c1cc(-c2ccc(F)cc2)nc2ccccc12	?	i	?	i	i	?
CCN(Cc1ccc2c(c1)OCCO2)C(=O)CSc1nc(C)nc2sc(C)c(C)c12	i	?	i	31	i	i

From PubChem BioAssay
